Assay outcomes (PubChem)
In the library only some 1.3% were active in any assay of this set; here they are far more common.
MCL1 BIM primary: inhibitors of human MCL1 binding to BIM-BH3 peptide; inhibition, % at 10.9 µM; Q07820; 320,000 tested, 0.68% active; GST-MCL1 / FITC-Bim-BH3 fluorescence polarization;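 active = inhibition above the mean inhibition of all tested compounds plus 3 SD, set per campaign, cut at about 40% in these data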;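 also: 0% = DMSO wells and 100% = unlabeled Bim-BH3 peptide control; higher means more loss of mP so more displacement of Bim peptide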
Target sequence (Q07820 whole entry, looked up): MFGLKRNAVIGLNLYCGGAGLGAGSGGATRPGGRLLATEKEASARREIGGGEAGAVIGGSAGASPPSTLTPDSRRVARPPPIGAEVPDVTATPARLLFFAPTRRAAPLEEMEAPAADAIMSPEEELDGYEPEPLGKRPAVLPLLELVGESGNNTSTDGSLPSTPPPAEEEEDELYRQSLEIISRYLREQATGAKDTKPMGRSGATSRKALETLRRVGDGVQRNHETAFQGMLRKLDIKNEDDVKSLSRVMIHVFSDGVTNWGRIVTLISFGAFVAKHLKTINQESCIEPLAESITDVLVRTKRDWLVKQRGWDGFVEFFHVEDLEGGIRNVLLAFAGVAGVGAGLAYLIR
LANA DNA inh: inhibitors of KSHV LANA C-terminal domain DNA binding. MBP-C-LANA/FAM-LBS DNA binding, fluorescence polarization. inhibition, % at 9 µM. 340,000 tested, 0.078% active;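 active = highest replicate inhibition at or above 60% at 9 µM, even if other replicates fall short; inactive = all replicates below 60% inhibition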;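 also: 0% = neutral control wells and 100% = 4 µM acridine orange control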
BCLXL inh: Bcl-xL (human) inhibition; 320,000 tested, 0.7% active; Q07817; GST-Bcl-xL / FITC-Bim BH3 peptide fluorescence polarization; inhibition, % at 10.9 µM;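 active = inhibition above the mean of all tested compounds plus 3 SD, cutoff set per campaign, cut at about 30% in these data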;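 also: 0% = DMSO wells and 100% = unlabeled Bim-BH3 peptide competitor; inhibitors lower millipolarization by displacing the labeled peptide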
Target sequence (Q07817 whole entry, looked up): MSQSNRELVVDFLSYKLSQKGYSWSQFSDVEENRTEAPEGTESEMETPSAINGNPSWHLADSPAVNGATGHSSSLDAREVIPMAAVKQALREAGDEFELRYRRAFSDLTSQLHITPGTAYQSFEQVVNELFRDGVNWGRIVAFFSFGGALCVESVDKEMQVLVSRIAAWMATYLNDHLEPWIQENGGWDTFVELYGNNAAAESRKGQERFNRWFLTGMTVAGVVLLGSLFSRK
Keap1-Nrf2 PPI: Keap1-Nrf2 (human) interaction inhibition. Keap1 Kelch-Nrf2 peptide fluorescence polarization, 1536-well. inhibition, % at 9.4 µM. AID 504523. 340,000 tested, 0.15% active. Q14145; in the data active = inhibition above about 12%;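 also: human Keap1 Kelch domain with fluorescein labeled Nrf2 9mer peptide probe; 0% = neutral control wells and 100% = peptide positive control; higher means more block of Keap1 binding to Nrf2 peptide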
GLD-1 TGE inh: GLD-1-TGE RNA interaction inhibition (C. elegans) | 320,000 tested, 0.44% active | AID 2280 | inhibition, % at 5.96 µM | purified GLD-1 + fluorescein TGE RNA, fluorescence polarization;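 active = percent inhibition above a per-plate cutoff, the plate mean of test compounds plus 3 SD, cut at about 30% in these data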;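 also: 0% = DMSO wells with GLD-1 and probe and 100% = wells lacking GLD-1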
eLon inh: E. coli protease La inhibition; purified E. coli Lon protease, fluorescence polarization; inhibition, % at 7.94 µM; 360,000 tested, 0.42% active; AID 602123; in the data active = inhibition above about 13%, passing the limit was not always enough;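 also: 0% = enzyme with probe and DMSO and 100% = no enzyme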
GLD-1 TGE cf: confirmation of C. elegans GLD-1 TGE RNA binding inhibitors; shares compounds with GLD-1 TGE inh; GLD-1/FL-TGE RNA fluorescence polarization, biochemical; inhibition, % at 5.96 µM; 550 tested, 10% active; AID 2459;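 active = average inhibition across triplicates above the hit cutoff set in the primary screen, cut at about 32% in these data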;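 also: 0% = GLD-1 with RNA probe and DMSO and 100% = wells lacking GLD-1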
Numbers without * were called inactive; nt = no result shown.

SMILES	MCL1 BIM primary	LANA DNA inh	BCLXL inh	Keap1-Nrf2 PPI	GLD-1 TGE inh	eLon inh	GLD-1 TGE cf
CC(C)C(=O)N1CCCC1(C)C(=O)Nc1ccccc1 (stereo unspecified)	nt	nt	nt	nt	nt	-5	nt
O=C1CS/C(=C\[N+](=O)[O-])N1c1ccccc1	-10	1	1	4	35*	-34	56*
COc1cccc(-c2nnc(NC(=O)C(C)C)o2)c1	50*	0	47*	-5	37*	-9	0
N#C/C(C(=O)N1CCOCC1)=c1/s/c(=C\c2ccccn2)c(=O)n1-c1ccccc1	43*	6	43*	7	33*	9	6
COc1cc2c3nnc(-c4ccccc4)c-3cn(Cc3ccc(F)cc3)c2cc1OC	3	-16	-2	2	-1	-15	nt
O=C(CC1SC(N2CCOCC2)=NC1=O)Nc1ccc(Cl)cc1 (stereo unspecified)	nt	4	nt	-3	nt	3	nt
CN(C)S(=O)(=O)c1cccc(NC(=O)C2CCCN(C(=O)c3ccc(Cl)cc3)C2)c1 (stereo unspecified)	nt	nt	nt	nt	nt	-4	nt
CCCCn1nnnc1C(c1ccccc1)N1CCN(c2ncccn2)CC1 (stereo unspecified)	nt	nt	nt	nt	nt	-6	nt
CNC(=O)CSc1nc2cccnc2n1C1CCCCC1	2	-2	4	-2	7	-4	nt
CC(C)N1C(=O)C2ON(c3ccccc3)C(c3cccs3)C2C1=O (stereo unspecified)	10	0	7	2	38*	2	-5
CC1Oc2ccccc2N(CC(=O)NCCN2CCOCC2)C1=O (stereo unspecified)	49*	1	31*	1	37*	7	4
Nc1nc(-c2ccccc2)c(N=Nc2ccccc2Cl)s1	4	3	1	-2	159*	-76	-1
COc1ccccc1NC(=O)NC1CCCCCCC1	nt	0	nt	3	nt	4	nt
Cc1cc2cc(CNC(=O)c3ccc(Br)o3)ccc2n1C	36	0	29	-1	38*	4	10
Cc1ccc(NS(=O)(=O)c2cccc(C(=O)N3CCCCC3)c2)cc1	nt	-1	nt	-3	-6	-5	nt
O=C(NCCOc1ccc(Cl)cc1)c1ccc2ccccc2n1	2	0	4	4	54*	-2	-4
COC(=O)c1ccc(NC(=O)CSc2ccccc2)cc1	32	0	38*	-1	37*	3	-6
OCCCc1nc2n(n1)C(c1ccccc1)C=C(c1ccc(F)cc1)N2 (stereo unspecified)	7	1	10	-1	6	-7	nt
CN(C)N=Nc1ccc(S(=O)(=O)/N=C(\O)c2ccccc2)cc1	-3	0	2	-3	10	-11	nt
COc1ccc(NC(=O)[C@@H](NS(=O)(=O)c2cccc(Cl)c2)C(C)C)cc1S(=O)(=O)N1CCOCC1	nt	-2	nt	4	0	-8	nt
O=C(Nc1ccc2nc(-c3ccco3)c(-c3ccco3)nc2c1)N1CCCCCC1	118*	nt	105*	nt	41*	nt	27
COCCNc1c(-c2ccc(OC)cc2)nc2ccc(Cl)cn12	23	0	24	7	23	-10	nt
NNC(=O)c1cc(C23CC4CC(CC(C4)C2)C3)nc2ccccc12	1	-2	1	0	60*	-1	-8
Cc1cccc(NC(=O)CN2C(=O)N/C(=C/c3ccc(C)o3)C2=O)c1	15	1	11	1	18	-7	nt
O=C(NCc1nc2ccccc2[nH]1)C1=C[C@@H](C2CCCCC2)C[C@@H](OCCCCO)O1	0	1	2	-2	85*	-1	-1
SMILES	MCL1 BIM primary	LANA DNA inh	BCLXL inh	Keap1-Nrf2 PPI	GLD-1 TGE inh	eLon inh	GLD-1 TGE cf
CCN1CCN(C(=O)c2cc(-c3ccco3)nc3ccccc23)CC1	15	3	11	-9	5	12	nt
CC(C)=CCc1cc([C@@H]2CC(=O)c3ccc(O)c(CC=C(C)C)c3O2)ccc1O	1	-1	2	-6	43*	-3	-6
COc1ccc2cc(C(C)=O)c(=O)oc2c1	-5	1	2	4	-3	-1	nt
O=C(OC(C(=O)Nc1ccc(Cl)c(C(F)(F)F)c1)c1ccccc1)C1=COCCO1 (stereo unspecified)	5	0	3	0	45*	0	5
O=C(Nc1ccccc1)c1cc(C2CCCCN2S(=O)(=O)Cc2cccc(C(F)(F)F)c2)on1 (stereo unspecified)	nt	nt	nt	nt	nt	-10	nt
C=CCN1C(=O)N/C(=C/c2ccc(C)o2)C1=O	24	1	16	5	42*	12	-14
Fc1ccc(-c2nc3c(Cl)cc(C(F)(F)F)cn3c2Cl)cc1	22	5	25	3	38*	2	18
COc1cccc(N(CC(=O)NCC2CCCO2)C(=O)CNS(=O)(=O)c2ccccc2)c1 (stereo unspecified)	36	1	41*	-3	38*	-5	1
COc1ccc2c(c1)CC/C(=C\c1ccc(C)o1)C2=O	48*	1	43*	-7	39*	-28	-12
CCOc1ccc(-c2c(C(=O)N/N=C(\C)c3ccco3)nnn2-c2nonc2N)cc1	0	1	-3	1	2	2	nt
CC(=O)c1c(C)[nH]c(C(=O)OCC(=O)Nc2cc(Cl)ccc2[N+](=O)[O-])c1C	8	1	2	-4	34*	7	7
CC1CCCCN1Cc1c(O)ccc2c(=O)c(-c3ccccc3)coc12 (stereo unspecified)	41*	-2	36*	6	42*	1	-1
Cn1nc(C(F)(F)F)cc1Oc1ncc(C(F)(F)F)cc1Cl	-4	0	5	-2	6	4	nt
CCC/C(C#Cc1cc(OC)cc(OC)c1)=C1/c2ccccc2C(=O)N1c1ccccc1	nt	1	nt	-4	2	7	nt
CC1C(=O)N(Cc2cn(CCC3OCCO3)nn2)CCS(=O)(=O)N1Cc1ccc(-c2ccc(Cl)c(Cl)c2)cc1 (stereo unspecified)	nt	nt	nt	nt	nt	-9	nt
CCOC(=O)C1=C(O)c2ccccc2C(=O)/C1=C\c1ccc(C)cc1	43*	-5	37*	-10	57*	-10	-6
COc1ccc(CNC(=O)C2CCN(S(=O)(=O)c3ccc(N4CCCC4=O)cc3)CC2)cc1	nt	nt	nt	nt	nt	3	nt
COc1ccc2[nH]cc(CCNC(=O)c3ccccc3Cl)c2c1	52*	1	47*	3	33*	-2	5
COC/C=C/C1=CC2=CC(=O)C(C)(OC(=O)c3cccs3)C(=O)C2=CO1 (stereo unspecified)	15	nt	6	nt	6	nt	nt
